FBPA Giardia inh = Giardia lamblia aldolase inhibition; A8B2U2; AID 2451; purified Giardia FBPA; hit rate 0.71% among 290,000; Potency, µM (titrated, usually from 59.6 µM), actives largely listed as inhibitors; also: nearly all actives have a fitted effect of over 55% in size
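Giardia FBPA (40 nM reagent) was preincubated 10 min at RT with compound (up to 57.5 uM final), then substrate plus GAPDH/TPI/NAD/arsenate coupling system with diaphorase/resazurin was added; resorufin fluorescence (525/598 nm) was read after 20 min.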
TbPYK inhibitor = T. brucei pyruvate kinase inhibition | Q57TT1 | TbPYK enzyme, Kinase-Glo Plus ATP luminescence, 45 min | Potency, µM (series often up to 76.8 µM), hits mostly inhibitors | hit rate 0.12% among 410,000; also: nearly all actives have a fitted effect of over 50% in size
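Luminescent Kinase-Glo Plus end-point after 45 min room-temperature reaction of T. brucei pyruvate kinase started with 130 uM ADP (final). Buffer TEA 50 mM pH 7.2 with KCl, MgCl2, BSA, Tween-20; titration-based qHTS with fitted concentration-effect curves.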
LmPK inhibitor = inhibitors of Leishmania mexicana pyruvate kinase; hit rate 0.37% among 290,000; Potency, µM (doses to about 57.5 µM), most hits filed as inhibitors; purified LmPK, Kinase-Glo ATP luminescence, 1 h; Q27686
Target sequence (Q27686 whole entry, looked up): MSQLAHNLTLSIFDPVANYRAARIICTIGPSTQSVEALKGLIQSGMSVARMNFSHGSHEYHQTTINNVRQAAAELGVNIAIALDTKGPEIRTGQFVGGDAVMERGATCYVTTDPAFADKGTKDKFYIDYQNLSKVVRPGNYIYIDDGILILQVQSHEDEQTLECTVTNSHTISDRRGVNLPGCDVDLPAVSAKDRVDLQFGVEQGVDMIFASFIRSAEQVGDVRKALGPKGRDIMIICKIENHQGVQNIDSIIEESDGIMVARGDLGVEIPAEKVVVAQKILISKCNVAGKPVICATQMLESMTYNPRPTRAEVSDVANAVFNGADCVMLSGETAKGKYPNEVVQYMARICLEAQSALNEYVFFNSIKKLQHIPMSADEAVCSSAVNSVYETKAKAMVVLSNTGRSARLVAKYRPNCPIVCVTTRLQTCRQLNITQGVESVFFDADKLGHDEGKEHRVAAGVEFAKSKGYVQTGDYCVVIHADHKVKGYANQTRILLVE
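0.1 nM LmPK, 0.5 mM PEP, 0.1 mM ADP; 50 mM imidazole pH 7.2, 7 mM MgCl2, 50 mM KCl; 1 h RT. Kinase-Glo luminescence readout, normalized to no-enzyme (full inhibition) and uninhibited wells.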
Cycloheximide cs = counter-screen for Shiga toxin inhibitors: cycloheximide protein synthesis inhibition. cell reporter, cycloheximide protein synthesis inhibition counterscreen. max response, %. hit rate 12% among 300,000. AID 2314; in the data active = max response mostly above about 13%, no sharp cut-off; inactive = mostly below about 14%; also: read at 38.3 µM for the half of the compounds with a filed dose
RE007 growth inh = less growth of the S. pombe RE007 Vpr strain; Potency, µM (titrated, usually from 92.2 µM), most hits filed as inhibitors; hit rate 0.21% among 360,000; AID 651644; S. pombe RE007 Vpr strain, BacTiter-Glo ATP luminescence, 24 h; active = well fitted falling curve with a large enough effect; also: nearly all actives have a fitted effect of over 50% in size
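Fission yeast strain RE007, carrying one chromosomally integrated HIV-1 vpr copy, was seeded at OD 0.01 in PMG+AL medium with 23 nL pinned compound. After 24 h at 30 °C and 99% humidity, viability was read by BacTiter-Glo luminescence.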
Shiga inhibitor = blocks Shiga toxin action in Vero cells. hit rate 9.2% among 290,000. inhibition, % at 38.7 µM. AID 2315. Vero cells, Shiga toxin protein synthesis inhibition reporter; in the data active = inhibition mostly above about 28%, no sharp cut-off; inactive = mostly below about 43%
Hits are given with their value. The entries come from a sample that favours hits as a whole. Unless noted, calls follow the shape of the dose curve; as a rule, active = well fitted curve in the direction sought with a large enough effect; inconclusive = small, poorly fitted or top-dose-only effect, or another doubt; inactive = no such curve, though single readings can be large; an effect the other way counts as inactive or inconclusive.

For COc1ccc(OC)c(NC(=O)c2ccc3c(c2)OCO3)c1 the results were FBPA Giardia inh inactive, TbPYK inhibitor inactive, LmPK inhibitor inactive, Cycloheximide cs 24 and RE007 growth inh inactive.
CC[C@@H]1Cn2c(c3nc(-c4ccccc4)nc-3n(C)c2=O)N1 was read as FBPA Giardia inh inactive.
`O=C(NCC1CCCO1)c1cc2ccccc2oc1=O` (configuration not stated) gave FBPA Giardia inh inactive, TbPYK inhibitor inactive, LmPK inhibitor inactive, Cycloheximide cs 36.8, RE007 growth inh inactive and Shiga inhibitor 95.8.
`CC(/C=N/Nc1nnc(C)c(=O)[nH]1)=C\c1ccccc1` gave FBPA Giardia inh inactive, TbPYK inhibitor inactive, LmPK inhibitor inactive, Cycloheximide cs 26, RE007 growth inh inactive and Shiga inhibitor 81.
For COc1cccc(C2C(C(=O)Nc3ccccc3OC)=C(C)Nc3nc(-c4ccco4)nn32)c1 (configuration not stated) the results were TbPYK inhibitor inactive.
CCCCOc1cc(C[C@@H]2CNC(=O)N2)ccc1OC was read as FBPA Giardia inh inactive.
For COc1cccc(NC(=O)Cn2cc(C(=O)c3ccco3)c3ccccc32)c1 the results were TbPYK inhibitor inactive.
`O=C(COC(=O)c1ccc2ncsc2c1)NCc1ccc(Cl)cc1` gave TbPYK inhibitor inactive and RE007 growth inh inactive.
COc1cccc2cc(C(=O)OCc3ccccc3)c(=O)oc12 was read as FBPA Giardia inh inactive, TbPYK inhibitor inactive, LmPK inhibitor inactive, Cycloheximide cs 54, RE007 growth inh inactive and Shiga inhibitor 49.
Screening O=C(Nc1ccc(F)cc1)Nc1ccc2ccccc2n1 returned FBPA Giardia inh inactive, TbPYK inhibitor inactive, LmPK inhibitor inactive, Cycloheximide cs inactive, RE007 growth inh inactive and Shiga inhibitor inactive.
COc1cccc(C(=O)Nc2nnc(-c3cccs3)s2)c1 was read as FBPA Giardia inh inactive, TbPYK inhibitor inactive, LmPK inhibitor inactive, Cycloheximide cs 24, RE007 growth inh inactive and Shiga inhibitor 89.
Screening CS(=O)(=O)c1ccccc1COC(=O)Nc1ccc(Cl)cc1 returned FBPA Giardia inh inactive, TbPYK inhibitor inactive, LmPK inhibitor inactive, Cycloheximide cs 21, RE007 growth inh inactive and Shiga inhibitor inactive.
`CCCCNC(=O)c1cc(-c2ccccc2)sc1N` gave RE007 growth inh inactive.
`Cc1ccccc1-c1ccc(Nc2ccc(N3CCOCC3)cc2)nn1` gave FBPA Giardia inh inactive, TbPYK inhibitor inactive, LmPK inhibitor inactive, Cycloheximide cs 29, RE007 growth inh inactive and Shiga inhibitor inactive.
For O=C(CCSCc1ccccc1F)NCc1ccc(F)cc1 the results were FBPA Giardia inh inactive, TbPYK inhibitor inactive, LmPK inhibitor inactive, Cycloheximide cs inactive, RE007 growth inh inactive and Shiga inhibitor inactive.
`CN(C)c1ccc(N2CN=C3SCC(=O)N3C2)cc1` gave FBPA Giardia inh inconclusive, TbPYK inhibitor inactive, LmPK inhibitor inactive, Cycloheximide cs 86, RE007 growth inh inconclusive and Shiga inhibitor 98.
CCN(CC)S(=O)(=O)c1cc(NC(=S)NC(=O)C2CCCC2)ccc1C was read as TbPYK inhibitor inactive and RE007 growth inh inactive.
Screening CC(=O)OC1CC[C@@]2(C)C3=CC(=O)[C@]4(C)C(CC5OC6(OCC(C)CC6Br)C(C)C54)C3CC[C@H]2C1 (some centres not stated) returned FBPA Giardia inh inactive.
Screening O=S(=O)(c1ccccc1)N1CCC2(CC1)CN(c1ccccn1)C2 returned FBPA Giardia inh inactive and TbPYK inhibitor inactive.
For CCN(CC)CCCNC(=S)Nc1ccc(Br)cc1 the results were FBPA Giardia inh inactive, TbPYK inhibitor inactive, LmPK inhibitor inactive, Cycloheximide cs 44, RE007 growth inh inactive and Shiga inhibitor 102.
For O=C(CSCc1cccc(Cl)c1)N/N=C/c1ccc(OCC(=O)N2CCCCC2)cc1 the results were FBPA Giardia inh inactive, TbPYK inhibitor inactive, LmPK inhibitor inactive, Cycloheximide cs 13, RE007 growth inh inactive and Shiga inhibitor inactive.
COc1ccc(C)cc1NC(=O)C1CCC(CNS(=O)(=O)c2ccc3c(c2)CCCC(=O)N3)CC1 (configuration not stated) was read as TbPYK inhibitor inactive.

From PubChem
